# System: PPARa:RXRa (NR concentration 270 nM, RXRa partner concentration 90 nM)
# Assay: PBM binding z-score (relative to random genomic background probes); higher = stronger binding; sequences stand for … in GC…GCGATTGACAGCGTAGAATGAAGG
# Outline: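 Custom Agilent 4×180K protein-binding microarrays carried double-stranded probes, each with a 34-nt variable region. These regions held direct-repeat seeds, single-nucleotide variants, half-site ablations and random human genomic background sequences. Ligand-free nuclear receptor dimers were incubated on the arrays for 1 h, antibodies against each partner (one per run) detected binding, and scanned fluorescence was regression-normalized. Binding z-scores take the random background probes as reference.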
row,Sequence,PBM binding z-score
1,ATCGAAAGGTAGACGAGGTGAGTATACACCGTTT,0.231
2,CAGCCTAGGTCAGGGCCGGTATAGGAGGAACGTT,1.97
3,CAAACTAGGTCAAGAGGTCGAAGTCCGCTTCCCG,5.23
4,TAGCCTAGGTCATTGGGGCAGTATAGTACGCATC,4.2
5,CGAACTAGGTCATTGACAGGACAGTGAATAGTAA,4.67
6,AGATGTAGGTTACATCCGGGTCATTCAGGCTATG,4.14
7,CAAACTAGGTCAAAGAGGTCAAAGTCCGTGCGTA,6.17
8,CATACAGGGTCAGCTAGGCCAGGGTAGGGACGGC,4.12
9,GCTTACGGGTCGAAGGTTATAGCATGAATAGAAT,4.36
10,CCTATTGGGCCACGAAAGGTCATTGATTCAGTGA,4.6
11,CCCACTGGGCCAAAGGTCATTGATTCCAATGCTC,6.5
12,CCGACTGGGGCAAAAGTTACCATACTCAGTACGA,2.49
13,ACTAGCAGGCCAAGTTTGGGTCACTCTAACAAAG,1.03
14,CGAACTAAGTCAGAACAGGACAGTGAAGGATGAT,-0.444
15,ACAGACAGTTGATGAAGGTAACTCAGGCTATCAT,-0.00843
16,ATCTCTAGGTAACCAAGTTCAGTGGATGCCGAAC,0.94
17,CAAACTAGGTCACCGGAAGGTCAAGGTCCGCATG,5.83
18,CCTTACGGGTCACTGACAGTTTATAGCATTTGGA,5.18
19,AGGCAAAGTTCAGGACGAGGTAACGTAAAGCACG,3.37
20,CGTCCAAGGCCAGCAGGTCAGTGAAAGCGACGTG,0.83

row,Sequence,PBM binding z-score
1,ATCTCTAGGTAAGACTCAGTGCAGTGAAGAACGC,-0.163
2,CCGACTGGGGCATAAGGTTAACATAAGCCAGCCC,2.22
3,CCTAGCAGGCCAGGGTCACTCATGCATTTCGCTT,2.91
4,CAAACTAGGTCAAGAGGTCATAGTCCGCTTCCCG,6.55
5,ATCTCTAGGTAAGAGTCAGTTCAGTGAAGAACGC,0.413
6,GGAACGAGGGCGAGTTGATAGCAGAGTTTGATGG,-0.0875
7,CGTCAATGTTCAAGGTAACGTAACAGAAAGCAGC,-0.0522
8,CCTACTGGGCCAAGGGCATTGATCAGTCAAAGCA,1.1
9,ATATGTCGGTTATCGGGTCATTCAGTTTGCGCAT,3.3
10,GCTAGCAGGCCATTTGGGTCACTCAGTGACGGGC,1.14
11,CATTACGGGTCAAGGTTATAGCACGGGTGGTACG,5.27
12,TCTCGGAGGACACGAAAGGTCATAGCTCGACATC,4.49
13,CCGGACAGGTGAAAGGTAACTCAGTCTGGTACGC,3.17
14,CCAGACAGGTGAGAAGGTAACTTAGCCTCGATTA,0.501
15,TCGAGTAGGTTAGTCGGGGCATTCAACCAACATA,0.929
16,CCTTGCAGGCCAATCTGGGTCACTCAAGGCTTGA,3.31
17,CTCGAAAGGTCGGTTGAGGTGAGTACACGGATAA,2.77
18,CCTGCTAGGTCGATGGTCAGCTAAAGCAGCTCGC,0.0378
19,CCTCGGAGGACAGAAGGTCAGGGCTGTCCGCTTT,2.17
20,CCTACTGGGCCAAGGTCAATGATCAGTCAAAGCA,3.85

# From the supplement of paper PMC6555819
